This is a sample that favours compounds with a hit; in the whole collection about 2.2% have one here.
PGC1a acetyl inh: modulators of PGC1a acetylation. U2OS PGC1a acetylation, AlphaScreen anti-acetyl-lysine; with virally co-expressed GCN5 acetyltransferase. inhibition, % at 15.6 µM. 0.17% of 350,000 active. AID 651687;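 active = every replicate shows inhibition of at least 40%; inconclusive = mean inhibition at least 40% but some replicate below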
DENV2 CPE rescue: protects cells from dengue virus 2 cytopathic effect. 1.7% of 350,000 active. CPE inhibition, % at 9.99 µM. DENV2-infected cells, cytopathic effect rescue, plate reader. AID 651640; in the data active = CPE inhibition above about 20%, passing the limit was not always enough; inconclusive = no clear call, values can overlap the other calls; tested in BHK-21 cells
PvdQ acylase: blocks Pseudomonas aeruginosa PvdQ acylase activity. inhibition, % at 10 µM. purified PvdQ acylase, fluorescence plate reader. 0.063% of 340,000 active. AID 488965; in the data active = inhibition above about 30%, passing the limit was not always enough; inconclusive = no clear call, values can overlap the other calls
C2C12 statin: suppression of simvastatin myotoxicity. C2C12 myotubes + simvastatin, ATP luminescence, 48 h; scaled: DMSO 0, geranylgeraniol control 100. rescue of ATP level, % at 7.49 µM. 0.78% of 330,000 active. AID 602340;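 active = mean ATP rescue above about 67%, or every replicate alone reaching that limit, limit read from the data, passing the limit was not always enough; inconclusive = no clear call, values can overlap the other calls; inactive = mean under the limit and some replicate under it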;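 note: myotubes were challenged with 10 µM simvastatin during compound exposure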
miR-122 sensor: inhibitors of miR-122 in Huh7 cells; Huh7 miR-122 Renilla luciferase sensor, 48 h; neutral wells = 0, positive control = 100; activation (reporter increase), % at 12.5 µM; 0.3% of 340,000 active; AID 602342;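 active = mean replicate activation score at least 90 and every replicate individually at or above 90; inconclusive = only one of the two criteria met; inactive = neither criterion met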;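 note: higher luciferase means less miR-122 activity so hits act as miR-122 inhibitors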
Large screens that a line does not name were inactive; ! = not confirmed by another sample; [ ] = dose if it differs, or a comment.

CCOC(=O)Nc1ccc(C)cc1Br	C2C12 statin 108 (no result: DENV2 CPE rescue)
N/C(=N\OC(=O)c1cccc(Br)c1)c1ccc(Br)cc1	C2C12 statin 96 (no result: DENV2 CPE rescue)
O=C(Nc1cc(F)ccc1F)N1CCCCN2[C@H](C1)[C@H](c1ccc(-c3ccccc3)cc1)[C@@H]2CO	DENV2 CPE rescue 36.3 (no result: PvdQ acylase, C2C12 statin)
CCCNC(=O)Nc1ccc2c(c1)OC[C@H](C)N(Cc1cccnc1)C[C@H](C)[C@H](OC)CN(C)C2=O	none (no result: PvdQ acylase, miR-122 sensor)
COc1cccc(C(=O)Nc2cccc(-c3nc4ncccc4o3)c2C)c1	none (no result: DENV2 CPE rescue)
CSc1nnc(-c2ccc([N+](=O)[O-])cc2)o1	PvdQ acylase 58
COc1ccc(NC(=O)N(C)C[C@@H]2Oc3ccc(N(C)C)cc3CC(=O)N([C@H](C)CO)C[C@H]2C)cc1	none (no result: PvdQ acylase)
CCOC(=O)N1CCN(C(=O)c2ccc3c(=O)n(CCC4=CCCCC4)c(=S)[nH]c3c2)CC1	C2C12 statin 94 (no result: DENV2 CPE rescue)
Cc1noc(C)c1NC(=O)Nc1ccc2c(c1)CC(=O)N([C@H](C)CO)C[C@H](C)[C@H](CN(C)C(=O)Nc1c(C)noc1C)O2	none (no result: PvdQ acylase)
COc1ccccc1NC1=NCC(=O)N1Cc1ccccc1	C2C12 statin 88 (no result: DENV2 CPE rescue)
Cc1ccc(Cl)cc1NC(=S)N(CCCN1CCOCC1)Cc1ccccn1	miR-122 sensor 160.3 (no result: PGC1a acetyl inh, DENV2 CPE rescue, C2C12 statin)
C[C@@H]1CCCCO[C@@H](CN(C)Cc2ccncc2)[C@@H](C)CN([C@H](C)CO)C(=O)c2cc(NS(=O)(=O)c3ccccc3)ccc2O1	none (no result: PvdQ acylase, C2C12 statin)
CC=Cc1ccc2n(c1=O)C[C@@H]1[C@@H](CO)[C@H](C(=O)NC3CCC3)N(C(=O)C3CC3)[C@H]21 (mixture of isomers)	none (no result: PvdQ acylase, C2C12 statin, miR-122 sensor)
COc1ccccc1S(=O)(=O)N1C[C@@H](O)COC[C@@H]2O[C@H](CC(=O)O)CC[C@H]21	none (no result: PvdQ acylase)
O=C(C1CC1)N1C[C@@H]2[C@H](c3ccccc31)[C@H](CO)N2C(=O)c1ccccc1	none (no result: PvdQ acylase)
CCCN(C)C[C@@H]1OCc2cn(nn2)CCCC(=O)N([C@@H](C)CO)C[C@@H]1C	none (no result: PvdQ acylase)
O=C(Cc1c(O)c2ccccc2[nH]c1=O)NCc1ccccc1F	none (no result: DENV2 CPE rescue)
CC(C)Oc1ccccc1OC1(C)CCN(Cc2ccc(OC(F)(F)F)cc2)C1 (stereo not given)	DENV2 CPE rescue 42.2 (no result: PGC1a acetyl inh, PvdQ acylase)
O=C(c1ccccn1)N1CC(=O)N2[C@H](C1)[C@H](c1ccc(C#CCc3ccccc3)cc1)[C@@H]2CO	DENV2 CPE rescue 54 (no result: PvdQ acylase, C2C12 statin, miR-122 sensor)
C[C@@H]1CCCCO[C@H](CN(C)Cc2ccc(C(=O)O)cc2)[C@@H](C)CN([C@H](C)CO)C(=O)c2cc(NS(=O)(=O)c3cccs3)ccc2O1	none (no result: PvdQ acylase, C2C12 statin)
CCCNC(=O)C[C@@H]1CC[C@H]2[C@@H](COc3ccc(NC(=O)c4cccc(OC)c4)cc3C(=O)N2C)O1	DENV2 CPE rescue 46 (no result: PvdQ acylase)
CC(C)CC#Cc1ccc([C@@H]2[C@H](CO)N3CCCCN(S(=O)(=O)Cc4ccccc4)C[C@@H]23)cc1	DENV2 CPE rescue 23.2 (no result: PvdQ acylase, C2C12 statin)
O=C(NCC[C@H]1CC[C@@H](NC(=O)c2cccnc2)[C@@H](CO)O1)Nc1ccc(Cl)cc1	none (no result: PvdQ acylase, miR-122 sensor)
C[C@H](NC(=O)C1CCN(S(=O)(=O)c2ccccc2)CC1)C(=O)NCc1cccnc1	DENV2 CPE rescue 37 (no result: PvdQ acylase)
CCOC(=O)/C=c1\s/c(=C\c2ccc3c(c2)OCCO3)c(=O)n1CC(=O)NCC1CCCO1 (stereo not given)	C2C12 statin 110 (no result: DENV2 CPE rescue)
CC(C)CC(c1nnnn1C1CCCC1)N1CCN(c2ccccc2F)CC1 (stereo not given)	C2C12 statin 117 (no result: DENV2 CPE rescue)
C[C@H]1CN([C@@H](C)CO)C(=O)c2cccc(NC(=O)C3CC3)c2O[C@@H]1CN(C)C	DENV2 CPE rescue 23 (no result: PvdQ acylase)
COc1ccc(S(=O)(=O)N(C)C[C@H]2Oc3ccc(NC(=O)CCCCCC(=O)Nc4ccccc4N)cc3C(=O)N([C@H](C)CO)C[C@@H]2C)cc1	none (no result: PvdQ acylase, C2C12 statin, miR-122 sensor)
CC(C)CC#Cc1cnc2c(c1)C(=O)N([C@@H](C)CO)C[C@H](C)[C@H](CN(C)C(=O)c1cnccn1)O2	none (no result: PvdQ acylase)
COc1ccc(C(=O)c2ccc(OC)cc2O)c(O)c1	C2C12 statin 128 (no result: DENV2 CPE rescue)
O=C([C@@H]1[C@@H](CO)[C@@H]2Cn3c(ccc(/C=C/c4ccccc4)c3=O)[C@@H]2N1CC1CC1)N1CCCCC1	none (no result: PGC1a acetyl inh, PvdQ acylase)
COc1ccc(NC(=O)N(C)C[C@@H]2Oc3ccc(NC(=O)CCCCCC(=O)Nc4ccccc4N)cc3C(=O)N([C@H](C)CO)C[C@@H]2C)cc1	DENV2 CPE rescue 53 (no result: PvdQ acylase, C2C12 statin, miR-122 sensor)
Nc1nonc1C(=O)N/N=C/c1ccc(-c2cccc([N+](=O)[O-])c2)o1	C2C12 statin 176 (no result: DENV2 CPE rescue)
C[C@@H]1CCCCO[C@@H](CN(C)C(=O)NC2CCCCC2)[C@@H](C)CN([C@H](C)CO)C(=O)c2cc(NS(=O)(=O)c3ccc(F)cc3)ccc2O1	none (no result: PvdQ acylase, C2C12 statin)
O=C(C[C@H]1C[C@@H]2c3cc(NC(=O)NC4CCCCC4)ccc3O[C@@H]2[C@@H](CO)O1)NCCc1ccccc1	DENV2 CPE rescue 37 (no result: PvdQ acylase)
CCOc1ccc(OCC(=O)N(C)c2c(N)n(Cc3ccccc3)c(=O)[nH]c2=O)cc1	DENV2 CPE rescue 25 (no result: PGC1a acetyl inh, C2C12 statin, miR-122 sensor)
C[C@@H]1CCCCO[C@@H](CN(C)C(=O)Nc2ccccc2)[C@H](C)CN([C@@H](C)CO)C(=O)c2cc(NS(C)(=O)=O)ccc2O1	DENV2 CPE rescue 43 (no result: PvdQ acylase, C2C12 statin)
Clc1ccc(C(c2nnnn2C2CCCC2)N2CCN(c3nc4ccccc4s3)CC2)cc1 (stereo not given)	none (no result: DENV2 CPE rescue, C2C12 statin)
O=C(O)C[C@H]1C=C[C@@H](NC(=O)CCN2CCCCC2)[C@@H](CO)O1	DENV2 CPE rescue 96.9 (no result: PvdQ acylase, C2C12 statin, miR-122 sensor)
CCCC#Cc1ccc2c(c1)O[C@@H](CN(C)S(=O)(=O)c1cccc(F)c1)[C@H](C)CN([C@@H](C)CO)S2(=O)=O	DENV2 CPE rescue 30 (no result: PvdQ acylase)
CC(=O)c1c[nH]c(C(=O)NCC2CCCO2)c1 (stereo not given)	none (no result: DENV2 CPE rescue)
O=C(CC1C(=O)NCCN1C(=O)c1ccc([N+](=O)[O-])cc1)Nc1ccc(F)cc1 (stereo not given)	C2C12 statin 101
C[C@@H]1CN([C@H](C)CO)S(=O)(=O)c2ccc(-c3ccccc3)cc2O[C@@H]1CN(C)C(=O)C1CCC1	none (no result: DENV2 CPE rescue, PvdQ acylase)
C[C@H]1CN([C@@H](C)CO)C(=O)Cc2cc(NS(=O)(=O)c3ccccc3)ccc2O[C@@H]1CN(C)Cc1ccc(Cl)c(Cl)c1	C2C12 statin 103 (no result: PvdQ acylase)
CC(=O)c1cc(C#N)c(Oc2ccccc2)nc1C	C2C12 statin 105 (no result: DENV2 CPE rescue)
CN(C)CC(=O)Nc1ccc2c(c1)[C@H]1C[C@@H](CC(=O)NCCN3CCCCC3)O[C@H](CO)[C@H]1O2	none (no result: PvdQ acylase)
C[C@@H]1CN([C@H](C)CO)C(=O)c2cccc(NC(=O)CCCCCC(=O)Nc3ccccc3N)c2O[C@@H]1CN(C)C(=O)Nc1ccc(C(F)(F)F)cc1	none (no result: PvdQ acylase, C2C12 statin, miR-122 sensor)
CNC[C@@H]1Oc2cc(C#CC3(O)CCCC3)ccc2S(=O)(=O)N([C@H](C)CO)C[C@H]1C	none (no result: PvdQ acylase)
C[C@H](CO)N1C[C@H](C)[C@@H](CN(C)Cc2ccc3c(c2)OCO3)Oc2c(NC(=O)Nc3ccccc3)cccc2C1=O	miR-122 sensor 95[16.7 µM] (no result: PvdQ acylase)
Cc1ccccc1-c1ccc(C2[C@@H]3CN(C(=O)C4CC4)C[C@H]2N3)cc1 (stereo not given in full)	DENV2 CPE rescue 27.2! (no result: PvdQ acylase, C2C12 statin, miR-122 sensor)
C#CCN(C[C@@H]1[C@@H](OC(=O)NCC2CCCCC2)[C@@H](OC(=O)NCC2CCCCC2)Cn2c(=O)ccc(=O)n21)S(=O)(=O)c1ccc(C)cc1	PGC1a acetyl inh 91 (no result: DENV2 CPE rescue, PvdQ acylase)
